In PubChem BioAssay (NCATS) one finds Potency, activity change, negative = inhibition and activity, negative = inhibition data, which are given here for 16 compounds.

Assay [1] concerns the target Lysosomal acid glucosylceramidase (Homo sapiens) (UniProt P04062). In words: Glucocerebrosidase-p2 (AID 348; in the data active = potency below about 10 µM; note: potency is the fitted concentration of half-maximal effect). To be noted: purified GBA, blue fluorogenic substrate, 40 min. An outline of the steps: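 Normal human glucocerebrosidase (0.2 nM) with blue fluorogenic substrate (80 uM final) in citrate/phosphate pH 5.9 with 10mM sodium taurocholate, 0.01% tween-20; 40 min RT, NaOH/glycine stop; fluorescence Ex 365/Em 440; AC50 from a titration from 0.6 nM upwards.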

Assay [2] can be described thus: AP1 Signaling Pathway (AID 357).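 Note: ME-180 reporter cells stimulated with EGF at its EC50 level; % is set by controls: 0 for no effect and ±100 for the full control effect.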 To be noted: ME-180 AP-1-bla reporter, EGF-induced, beta-lactamase ratio, 5 h; at 7.69 µM (top of the series) unless noted. An outline of the steps: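 A ratiometric CCF4 readout (405 nm excitation; 460 and 530 nm emission) quantified AP-1-driven beta-lactamase in ME-180 cells after 5 h with compound and EC50 EGF; AC50 values were derived for activators and inhibitors.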

The target of assay [3] is Cytochrome P450 1A2 (Homo sapiens) (UniProt P05177). Nature of the assay: p450-cyp1a2 (AID 410; calls by dose curve; note: potency is the fitted concentration of half-maximal effect;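 for activity change, negative = inhibition: -100% = full effect of reference inhibitor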). An outline of the steps:
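Read-out is luminescence from luciferin produced by CYP1A2 demethylation of Luciferin-ME (100uM, at Km). Detection reagent stopped the 60 min NADPH-dependent reaction; signals were normalized to 57 uM furafylline.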

Assay [4] can be described thus: NFAT Signaling Pathway (AID 444).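 Note: carbachol stimulus at about its EC50 of 1 µM final; % is set by controls: 0 for no effect and ±100 for the full control effect.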 The note with it: Jurkat NFAT-bla M1, carbachol, beta-lactamase ratio, 5 h; at 7.69 µM (top of the series) unless noted. In outline:
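Jurkat cells with NFAT-driven β-lactamase reporter and co-expressed M1 receptor, stimulated with carbachol (final 1 uM, ~EC50), compound titration, 5 h at 37 °C. CCF4 loaded 1 h at RT; 460/530 nm ratio gave %activity and AC50.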

Assay [5] is described as follows: Stat Signaling Pathway (AID 446).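 Note: ME-180 cervical cancer cells given 40 pM IL-6 alongside compound; SIE-controlled beta-lactamase reporter measured as 460/530 nm FRET emission ratio; % is set by controls: 0 for no effect and ±100 for the full control effect.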 To be noted: ME-180 (cervical carcinoma) SIE beta-lactamase reporter, IL-6 stimulated, 5 h; at 7.69 µM (top of the series) unless noted. An outline of the steps: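 Compound effects on IL-6-induced STAT reporter activity were measured in ME-180 cells. After overnight culture, cells were co-treated with 40 pM IL-6 for 5 hrs before beta-lactamase substrate loading at room temperature.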

The target of assay [6] is Glucocorticoid receptor (Homo sapiens) (UniProt P04150). Nature of the assay: GR-GFP Redistribution (AID 450;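 active = compounds whose dose series gives a full or clear partial fitted curve of increased nuclear translocation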; note: potency is the fitted concentration of half-maximal effect). The note with it: U2OS GR-GFP nuclear translocation, laser cytometry, 2 h.
For assay [7] the target is unchanged. In words: GR-EFC Redistribution (AID 451; calls by dose curve; note: potency is the fitted concentration of half-maximal effect). To be noted: CHO-K1 GR-EFC translocation, beta-gal luminescence, 2 h. An outline of the steps: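 CHO-K1 cells expressing nuclear EA and GR-ED fragments of b-gal; compounds titrated up to 46 uM final, 2 h at 37 C. GR nuclear translocation read as complemented b-gal luminescence after 1 h RT detection.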
Assay [8] deals with Mitogen-activated protein kinase 10 (Mus musculus) (UniProt Q61831). Nature of the assay: JNK3 AlphaScreen Assay (AID 530).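 Note: kinase came from lysate of stimulated human HepG2 cells; signal reports phosphorylation of biotinylated GST-cJun 1-79 at Ser73 with 10 µM ATP; % is set by controls: 0 for no effect and ±100 for the full control effect.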 An outline of the steps: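 HepG2 lysate (IL-1b/TNFa pre-activated) + biotin-GST-cJun 1-79 + anti-pSer73 cJun; cpd titration, 15 min RT; ATP 10 uM start; Tris pH 7.6, MgCl2, DTT, vanadate; beads in EDTA buffer; AlphaScreen.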
(Bead proximity is the source of the signal in Alpha formats.)

Assay [9] has as its target 3',5'-cyclic-AMP phosphodiesterase 4B (Homo sapiens) (UniProt Q07343). In words: qHTS Assay for Inhibitors of PDE-IV (AID 607; active = well fitted activation curve with a large enough effect in the main read-out, with a control signal flat, not every such curve was filed as active; note: % of control where 0% means no effect). In outline: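 ACTOne HEK293 cells carry a modified cAMP-gated CNG channel and express endogenous PDE4; plated 1000 cells/well, compounds up to 22.9 uM final. Membrane-potential dye fluorescence (ex 535/em 590) was read; parental cells received 10 uM forskolin + 100 uM RO 20-1724.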
(qHTS replaces the single test concentration by a dilution series.)

A number with no mark means an inactive call. Inconclusive results are not listed. Active and inactive are the calls of the source. Unless noted, calls come from the whole dose curve; as a rule, active = well fitted curve in either direction with a large enough effect (not every such curve was filed as active); inconclusive = small, poorly fitted or top-dose-only effect, or another doubt; inactive = flat fitted curve, though single readings scatter.

Sequence of Glucocorticoid receptor (Homo sapiens) (P04150 whole entry, looked up, the tested form may be a part): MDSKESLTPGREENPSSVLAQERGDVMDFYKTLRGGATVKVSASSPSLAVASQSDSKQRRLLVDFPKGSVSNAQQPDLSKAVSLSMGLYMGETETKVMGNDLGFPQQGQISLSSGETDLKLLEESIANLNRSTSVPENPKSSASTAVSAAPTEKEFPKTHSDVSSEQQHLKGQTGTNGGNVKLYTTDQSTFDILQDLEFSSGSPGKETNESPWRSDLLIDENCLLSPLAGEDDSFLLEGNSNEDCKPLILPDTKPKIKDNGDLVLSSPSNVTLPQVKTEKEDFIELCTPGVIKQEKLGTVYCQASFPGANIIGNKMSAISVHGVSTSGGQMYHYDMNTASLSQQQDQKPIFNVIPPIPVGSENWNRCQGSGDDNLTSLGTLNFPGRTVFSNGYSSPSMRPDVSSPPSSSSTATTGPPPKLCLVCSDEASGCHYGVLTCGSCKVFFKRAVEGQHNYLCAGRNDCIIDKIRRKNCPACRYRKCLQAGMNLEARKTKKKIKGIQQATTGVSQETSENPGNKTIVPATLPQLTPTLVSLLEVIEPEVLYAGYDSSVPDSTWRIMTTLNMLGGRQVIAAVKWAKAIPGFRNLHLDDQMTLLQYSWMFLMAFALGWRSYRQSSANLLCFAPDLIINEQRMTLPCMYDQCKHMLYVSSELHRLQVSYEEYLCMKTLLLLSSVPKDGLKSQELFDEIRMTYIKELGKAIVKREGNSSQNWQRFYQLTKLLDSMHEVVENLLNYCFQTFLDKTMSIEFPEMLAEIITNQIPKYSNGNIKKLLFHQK
Sequence of Cytochrome P450 1A2 (Homo sapiens) (P05177 whole entry, looked up): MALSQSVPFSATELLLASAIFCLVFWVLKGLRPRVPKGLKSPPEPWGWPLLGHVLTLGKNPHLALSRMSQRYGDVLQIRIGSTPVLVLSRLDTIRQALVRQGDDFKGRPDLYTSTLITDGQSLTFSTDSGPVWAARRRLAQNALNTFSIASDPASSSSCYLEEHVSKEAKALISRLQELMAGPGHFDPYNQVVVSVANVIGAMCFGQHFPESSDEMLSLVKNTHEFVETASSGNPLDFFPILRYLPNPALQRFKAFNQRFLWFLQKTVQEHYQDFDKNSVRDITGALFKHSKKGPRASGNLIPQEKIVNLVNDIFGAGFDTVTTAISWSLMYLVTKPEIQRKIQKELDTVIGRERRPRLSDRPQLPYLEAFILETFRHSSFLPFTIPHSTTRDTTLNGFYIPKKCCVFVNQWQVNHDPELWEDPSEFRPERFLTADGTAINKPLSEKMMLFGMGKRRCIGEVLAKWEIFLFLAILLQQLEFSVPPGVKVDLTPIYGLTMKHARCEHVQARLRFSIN
Sequence of 3',5'-cyclic-AMP phosphodiesterase 4B (Homo sapiens) (Q07343 whole entry, looked up): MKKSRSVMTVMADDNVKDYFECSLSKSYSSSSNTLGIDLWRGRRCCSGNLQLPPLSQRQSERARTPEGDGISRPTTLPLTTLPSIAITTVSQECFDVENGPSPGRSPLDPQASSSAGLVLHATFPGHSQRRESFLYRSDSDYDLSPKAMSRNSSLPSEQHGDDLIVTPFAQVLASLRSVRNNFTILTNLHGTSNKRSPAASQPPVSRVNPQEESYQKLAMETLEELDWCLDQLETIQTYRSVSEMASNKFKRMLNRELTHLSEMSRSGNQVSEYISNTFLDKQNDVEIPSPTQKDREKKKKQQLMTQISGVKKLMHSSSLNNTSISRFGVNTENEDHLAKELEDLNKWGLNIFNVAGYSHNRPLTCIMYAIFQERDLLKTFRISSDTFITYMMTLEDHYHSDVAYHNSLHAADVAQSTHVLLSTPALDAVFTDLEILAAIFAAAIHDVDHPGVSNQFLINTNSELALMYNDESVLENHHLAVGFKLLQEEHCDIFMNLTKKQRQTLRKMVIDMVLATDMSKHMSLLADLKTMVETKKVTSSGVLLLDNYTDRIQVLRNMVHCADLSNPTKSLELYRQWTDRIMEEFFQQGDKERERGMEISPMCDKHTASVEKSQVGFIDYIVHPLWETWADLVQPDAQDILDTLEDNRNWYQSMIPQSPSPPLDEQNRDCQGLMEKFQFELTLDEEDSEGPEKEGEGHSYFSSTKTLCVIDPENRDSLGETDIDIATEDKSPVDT
Sequence of Lysosomal acid glucosylceramidase (Homo sapiens) (P04062 whole entry, looked up): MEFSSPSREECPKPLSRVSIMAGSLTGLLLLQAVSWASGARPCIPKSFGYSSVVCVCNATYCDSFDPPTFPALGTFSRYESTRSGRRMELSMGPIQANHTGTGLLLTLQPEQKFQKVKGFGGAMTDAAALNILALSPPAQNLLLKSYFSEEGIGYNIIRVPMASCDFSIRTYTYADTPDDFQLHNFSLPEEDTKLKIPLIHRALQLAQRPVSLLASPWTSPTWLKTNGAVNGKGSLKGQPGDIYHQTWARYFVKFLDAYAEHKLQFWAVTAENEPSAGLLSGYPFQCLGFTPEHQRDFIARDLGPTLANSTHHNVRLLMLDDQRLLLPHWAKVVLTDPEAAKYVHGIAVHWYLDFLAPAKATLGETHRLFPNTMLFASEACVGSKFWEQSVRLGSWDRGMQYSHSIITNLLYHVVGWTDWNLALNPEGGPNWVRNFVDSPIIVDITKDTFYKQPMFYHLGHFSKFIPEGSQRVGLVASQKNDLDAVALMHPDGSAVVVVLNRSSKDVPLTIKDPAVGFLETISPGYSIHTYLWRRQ

In the case of `Cc1[nH]c(N)nc(=S)c1CCC(=O)O`, the Potency is over 11.4 µM in [1], over 46 µM in assay [6] and over 9.22 µM in assay [7]. In addition, the activity change, negative = inhibition in assay [2] is -7.6%; in assay [4], 1.85%. Further, the Potency entry in assay [3], in [8] and in assay [9] was “inactive” throughout. The activity, negative = inhibition in assay [5] is -3.94%.
On to `CN1CCCN(C)C1c1cc([N+](=O)[O-])ccc1O`, for which the Potency was over 11.4 µM in assay [1], over 46 µM in [6] and over 9.22 µM in assay [7]. Also, the activity change, negative = inhibition was 7.56% in assay [2] and -23.2% in assay [4]. The Potency entry in assay [3], in assay [8] and in assay [9] was “inactive” in each case. Further, the activity, negative = inhibition in assay [5] is -0.988%.
As to `CC1=C(CC[C@H](C)CO)O[C@@H]2C[C@@H]3[C@H]4CC[C@H]5C[C@@H](O)CC[C@]5(C)[C@@H]4CC(=O)[C@@]3(C)[C@@H]12`, the Potency in assay [1] is over 11.4 µM; in assay [6], over 46 µM; in assay [7], over 9.22 µM. Also, the activity change, negative = inhibition was 12.3% in [2], -21.1% [at 2.29 µM] in assay [3] and -4.84% in [4]. For the same compound, the activity, negative = inhibition in assay [5] was -18.7%. Moreover, the Potency result in [8] and in assay [9] was “inactive” throughout.
In the case of `O[C@H](COc1ccccc1)CN1CCCCC1`, the Potency was over 11.4 µM in [1], over 46 µM in assay [6] and over 9.22 µM in assay [7]. Moreover, the activity change, negative = inhibition in [2] was -1.24%; in assay [4] it was 2.42%. Also, the Potency entry in [3], in assay [8] and in assay [9] was “inactive” throughout. Also, in assay [5], the activity, negative = inhibition was 10.3%.
On to `C[C@]12CCC3c4ccc(OCC(=O)O)cc4CCC3C1CCC2=O` (some centres undefined), for which the Potency in [1] is over 11.4 µM; in assay [6], over 46 µM; in assay [7], over 9.22 µM. The activity change, negative = inhibition in [2] was 6.42%; in [3] it was 0.7% [at 2.29 µM]; in assay [4] it was -1.29%. Also, the activity, negative = inhibition in assay [5] is 9.48%. The Potency entry in assay [8] and in [9] was “inactive” in each case.
As for `OC[C@@H](O)CNc1ncnc2ccccc12`, the results for the Potency in [1], in assay [6] and in [7] were over 11.4 µM, over 46 µM and over 9.22 µM, respectively. The activity change, negative = inhibition in [2] was -1.31%; in assay [4], 9.96%. The Potency result in assay [3], in assay [8] and in assay [9] was “inactive” throughout. Further, the activity, negative = inhibition in assay [5] is 2.66%.
In the case of `O=C(O)c1ccccc1C1c2ccccc2Oc2ccccc21`, the Potency in assay [1] was over 11.4 µM; in assay [6] it was over 46 µM; in [7], over 9.22 µM. Also, the activity change, negative = inhibition was 2.36% in assay [2], -20.4% [at 2.29 µM] in assay [3] and 4.13% in [4]. Moreover, the activity, negative = inhibition in [5] is 0.279%. The Potency entry in [8] and in assay [9] was “inactive” throughout.
Take `C[C@@H](CS(=O)(=O)Cc1ccccc1)C(N)=O`: the Potency in assay [1] is over 11.4 µM; in assay [6], over 46 µM; in assay [7], over 9.22 µM. For the same compound, the activity change, negative = inhibition is 8.67% in assay [2] and 5.68% in [4]. The Potency entry in assay [3], in assay [8] and in assay [9] was “inactive” throughout. Moreover, in assay [5], the activity, negative = inhibition is 3.43%.
In the case of `c1ccc(CCNc2ccccn2)nc1`, the Potency in assay [1] was over 11.4 µM; in assay [3], 5.01 µM (active); in assay [6] it was over 46 µM; in [7], over 9.22 µM. For the same compound, the figures for the activity change, negative = inhibition in assay [2] and in assay [4] were -8.73% and 2.35%, respectively. Moreover, in assay [5], the activity, negative = inhibition was -1.9%. The Potency entry in [8] and in assay [9] was “inactive” each time.
As for `[O-][N+](CCO)(CCO)c1ncnc2nc[nH]c12`, the Potency is over 11.4 µM in assay [1], over 46 µM in assay [6] and over 9.22 µM in assay [7]. Moreover, the activity change, negative = inhibition was 1.99% in assay [2] and -3.2% in assay [4]. Moreover, the Potency result in assay [3], in assay [8] and in assay [9] was “inactive” each time. The activity, negative = inhibition in assay [5] was -1.19%.
On to `Cc1cc(N2CCN(C)CC2)n2nc(-c3ccc(Cl)cc3)nc2n1`, for which the Potency is over 11.4 µM in assay [1], over 46 µM in [6] and over 9.22 µM in [7]. In addition, the activity change, negative = inhibition was -1.96% in assay [2] and 13.2% in assay [4]. Also, the Potency result in assay [3], in assay [8] and in assay [9] was “inactive” each time. For the same compound, in assay [5], the activity, negative = inhibition is 4.28%.
Consider `O=C(O)[C@H](CCc1ccccc1)N1C(=O)c2ccccc2C1=O`, for which the Potency in assay [1] was over 11.4 µM; in assay [6], over 46 µM; in assay [7], over 9.22 µM. For the same compound, the results for the activity change, negative = inhibition in [2], in assay [3] and in assay [4] were -11.9%, -9.6% [at 2.29 µM] and -3.82%, respectively. Moreover, the activity, negative = inhibition in assay [5] is 8.91%. The Potency entry in assay [8] and in assay [9] was “inactive” each time.
With `Cn1c(=O)c2[nH]c(CCC(=O)O)nc2n(C)c1=O`, the Potency is over 11.4 µM in assay [1], over 46 µM in assay [6] and over 9.22 µM in assay [7]. Moreover, the activity change, negative = inhibition in assay [2] was 0.0396%; in [4], 10.1%. The Potency entry in assay [3], in assay [8] and in [9] was “inactive” each time. In [5], the activity, negative = inhibition is -0.184%.
As to `CSc1ncnc2c1ncn2[C@@H]1O[C@@H](CO)[C@H](O)O[C@@H]1O`, the Potency was over 11.4 µM in assay [1], over 46 µM in assay [6] and over 9.22 µM in assay [7]. Also, the activity change, negative = inhibition in assay [2] is -6.79%; in assay [3], -5.2% [at 2.29 µM]; in [4] it was 22.2%. Besides, the activity, negative = inhibition in assay [5] was 22.9%. In addition, the Potency entry in [8] and in assay [9] was “inactive” in each case.
On to `O=[N+]([O-])/C=C\c1cc2ccccc2[nH]1`, for which the Potency is over 11.4 µM in assay [1], 1.26 µM (active) in [3], over 46 µM in assay [6] and over 9.22 µM in [7]. The activity change, negative = inhibition in [2] is -11.8%; in [4], 12.4%. Besides, in assay [5], the activity, negative = inhibition is 23.3%. Also, the Potency result in [8] and in assay [9] was “inactive” throughout.
Regarding `C[C@@]12CC[C@@H]3[C@H](CCC4=CC(=O)CC[C@]43C)[C@@H]1CC[C@@H]2C(=O)COS(=O)(=O)c1ccc(Br)cc1`, the values for the Potency in [1], in assay [6] and in assay [7] were over 11.4 µM, 0.793 µM (active) and over 9.22 µM, respectively. Moreover, the activity change, negative = inhibition in [2] was -0.601%; in [4], 19%. Moreover, the Potency result in assay [3], in assay [8] and in assay [9] was “inactive” each time. Further, the activity, negative = inhibition in [5] was -0.203%.
